# Data reported in PubChem BioAssay AID1964107 (National Center for Advancing Translational Sciences (NCATS), 2024).
# In all, about 31,000 compounds went through this assay and about 360 (1.2%) were called active. Entries that show only a call come without a potency. Not shown: some 8% with an inconclusive outcome. This is one part of a sample in which actives are shown more often than they occur. A number with no mark means an inactive call. Calls follow the shape of the full dose curve.
# Target: Polyprotein P1234 (Chikungunya virus (strain S27-African prototype)) (UniProt Q8JUX6)
# Sequence (Q8JUX6 whole entry, looked up): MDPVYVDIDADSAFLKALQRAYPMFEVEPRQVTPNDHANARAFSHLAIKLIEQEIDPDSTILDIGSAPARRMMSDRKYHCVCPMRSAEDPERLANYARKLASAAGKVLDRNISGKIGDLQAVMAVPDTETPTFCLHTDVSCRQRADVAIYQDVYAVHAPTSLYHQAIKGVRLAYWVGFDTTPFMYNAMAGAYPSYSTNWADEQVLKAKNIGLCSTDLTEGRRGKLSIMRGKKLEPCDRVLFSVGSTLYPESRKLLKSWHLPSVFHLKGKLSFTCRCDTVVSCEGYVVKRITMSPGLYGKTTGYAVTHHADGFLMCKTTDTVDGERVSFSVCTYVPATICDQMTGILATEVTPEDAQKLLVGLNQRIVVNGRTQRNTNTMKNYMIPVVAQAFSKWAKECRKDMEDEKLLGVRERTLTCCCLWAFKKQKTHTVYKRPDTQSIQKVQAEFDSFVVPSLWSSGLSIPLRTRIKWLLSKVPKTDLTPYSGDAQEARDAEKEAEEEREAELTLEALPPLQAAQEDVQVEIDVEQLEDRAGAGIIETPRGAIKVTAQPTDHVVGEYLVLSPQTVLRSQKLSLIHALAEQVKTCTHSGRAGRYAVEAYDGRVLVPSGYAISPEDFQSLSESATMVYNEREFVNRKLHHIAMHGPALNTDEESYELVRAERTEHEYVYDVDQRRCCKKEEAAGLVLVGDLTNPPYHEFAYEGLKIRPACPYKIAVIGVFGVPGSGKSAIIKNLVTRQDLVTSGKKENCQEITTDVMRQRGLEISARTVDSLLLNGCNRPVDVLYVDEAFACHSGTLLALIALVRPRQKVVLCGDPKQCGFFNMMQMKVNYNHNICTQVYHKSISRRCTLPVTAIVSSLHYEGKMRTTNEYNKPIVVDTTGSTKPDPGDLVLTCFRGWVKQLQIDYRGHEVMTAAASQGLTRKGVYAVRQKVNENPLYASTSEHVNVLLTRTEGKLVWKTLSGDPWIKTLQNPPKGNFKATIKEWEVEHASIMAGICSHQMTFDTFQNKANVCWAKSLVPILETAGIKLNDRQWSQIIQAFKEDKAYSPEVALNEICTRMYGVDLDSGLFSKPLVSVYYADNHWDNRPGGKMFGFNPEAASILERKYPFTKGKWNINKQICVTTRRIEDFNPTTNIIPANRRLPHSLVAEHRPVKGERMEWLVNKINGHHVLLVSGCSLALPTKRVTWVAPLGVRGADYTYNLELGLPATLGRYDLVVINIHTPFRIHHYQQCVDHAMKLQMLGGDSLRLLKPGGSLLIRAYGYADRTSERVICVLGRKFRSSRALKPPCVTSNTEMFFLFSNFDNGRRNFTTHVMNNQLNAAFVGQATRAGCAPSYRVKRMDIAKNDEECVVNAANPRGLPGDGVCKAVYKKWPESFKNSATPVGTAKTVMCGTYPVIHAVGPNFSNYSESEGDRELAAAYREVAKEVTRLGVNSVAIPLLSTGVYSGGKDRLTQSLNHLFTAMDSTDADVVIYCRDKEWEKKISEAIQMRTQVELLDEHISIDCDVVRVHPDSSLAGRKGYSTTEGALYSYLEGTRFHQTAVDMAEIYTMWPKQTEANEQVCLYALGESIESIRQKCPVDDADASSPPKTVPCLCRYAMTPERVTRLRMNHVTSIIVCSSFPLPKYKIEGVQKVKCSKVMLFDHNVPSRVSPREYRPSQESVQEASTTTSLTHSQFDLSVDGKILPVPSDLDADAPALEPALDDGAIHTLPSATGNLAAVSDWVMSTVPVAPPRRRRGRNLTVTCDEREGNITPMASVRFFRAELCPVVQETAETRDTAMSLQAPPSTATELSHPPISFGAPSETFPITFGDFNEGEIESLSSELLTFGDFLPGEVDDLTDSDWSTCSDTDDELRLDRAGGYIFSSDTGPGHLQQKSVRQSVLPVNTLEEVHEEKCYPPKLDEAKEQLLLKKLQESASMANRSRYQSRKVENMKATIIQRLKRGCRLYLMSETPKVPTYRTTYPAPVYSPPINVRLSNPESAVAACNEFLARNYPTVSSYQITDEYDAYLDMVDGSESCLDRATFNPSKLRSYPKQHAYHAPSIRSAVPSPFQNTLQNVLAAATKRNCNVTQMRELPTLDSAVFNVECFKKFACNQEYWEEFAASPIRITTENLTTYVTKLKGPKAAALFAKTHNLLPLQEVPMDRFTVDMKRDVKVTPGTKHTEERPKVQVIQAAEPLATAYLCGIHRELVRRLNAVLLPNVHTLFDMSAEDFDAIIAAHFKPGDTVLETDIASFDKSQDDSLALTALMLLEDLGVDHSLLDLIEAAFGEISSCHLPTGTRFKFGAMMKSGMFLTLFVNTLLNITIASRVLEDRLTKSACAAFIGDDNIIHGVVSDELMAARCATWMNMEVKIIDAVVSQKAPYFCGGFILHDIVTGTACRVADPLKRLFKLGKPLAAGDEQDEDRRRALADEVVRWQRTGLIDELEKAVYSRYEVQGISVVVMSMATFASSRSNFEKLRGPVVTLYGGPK
# Test: Primary qHTS for inhibitors of NSP2Pro chikungunya virus (CHIKV); also: nearly all actives have a fitted effect of over 60% in size
# Settings: FRET peptide cleavage, fluorescence 1 h; series mostly up to 24.9 µM
# Text: PI: Natalia J. Martinez Ph.D. National Center for Advancing Translational Sciences (NCATS), National Institute of Health (NIH), Rockville, Maryland Chikungunya virus (CHIKV) is a mosquito-borne RNA virus that has emerged as one of the most important global arboviral threats in the last decade. Although the first CHIKV vaccine has recently been FDA approved for use in healthy adults at increased risk, to date, there are no available antiviral drugs for CHIKV infection. CHIKV nsP2 protease plays a crucial role in the processing of the viral polypeptide precursor to release enzymes required for viral replication, thus making it a promising drug target for antiviral discovery. Here, we established a high-throughput pipeline to identify small molecule inhibitors of nsP2 proteolytic activity. The pipeline is composed of a suite of 1,536-well in vitro assays to support quantitative high-throughput (qHTS) screening campaigns. Specifically, we developed a fluorescence resonance energy transfer (FRET)-based assay using a fluorogenic peptide substrate encompassing an endogenous cleavage site and purified recombinant protease domain (nsP2pro). Using this assay, we interrogated ~37,000 small molecules, including those in drug repurposing libraries as well as chemically diverse and medicinal chemistry-friendly compounds. Hits were selected for follow-up validation against full-length nsP2 and an additional peptide. FRET-based 1,536-well assays for papain, hepatitis C virus NS3-4A, and human furin proteases were implemented to characterize compound selectivity. […] Novel compounds were identified to be potential nsP2 inhibitors and molecular docking analyses were performed to explain the binding mode of selected hits. In vitro antiviral activity was evaluated for a subset of compounds using a high-throughput CHIKV infection assay. To our knowledge, the pipeline presented here is unprecedented for CHIKV antiviral discovery research.
# PROTOCOL TABLE (as described by Inglese J, Shamu CE and Guy RK. 2007) SEQUENCE No. (e.g., 1, 2, 3, etc.); […] (e.g., Cells, Incubation, Reagent, etc.); VALUE; DESCRIPTION. 1; Control / Compound; 20 nL; Echo 655 acoustic dispenser, Greiner 1536-well solid bottom black plate. 2; Enzyme; 4 uL; BioRAPTR FRD liquid dispenser (Beckman Coulter). 3; Incubation; 15 min; room temperature. 4; Reagent; 4 uL; 2.5 uM Peptide 2 substrate. 5; Incubation; 1 hr; room temperature. 6; Detection; Fluorescence; WiewLux microplate reader (PerkinElmer), 525 nm excitation, 598/25 nm emission. NOTES (numbers refer to sequence numbers above). 1. Briefly, 20 nL DMSO, positive control ZnAc (20nM final concentration), and test compounds were transferred into a 1,536-well solid bottom black plate (789176-F, Greiner One) via Echo 655 acoustic dispenser (Beckman Coulter). For primary screens, compounds were tested at 7 concentrations, 1:3 dilution points ranging from 25 uM to 34 nM. Follow-up confirmatory screens were carried out at 11 concentrations, 1:3 dilution points from 25 uM to 0.42 nM. 2. Four uL nsP2pro enzyme mix (150 nM final concentration) in 10 mM Tris-HCl pH 8.0 with 0.01% Tween 20 assay buffer was dispensed into the plate using a BioRAPTR FRD liquid dispenser (Beckman Coulter). 3. The plate was incubated at room temperature (protected from light) for 15 min 4. Four microliter of peptide 2 substrate (2.5 uM final concentration) in assay buffer was added to the plate. 5. After 1 hour, plates were immediately read on a ViewLux high-throughput CCD imager (Exposure = 10 sec, Gain = High, Speed = Slow, Binning = 2X). The above assay was also incorporated in the NCATS HTS facility41, which allowed for robotic liquid and compound dispensing, microplate handling, and fluorescence reading.. REFERENCE: Inglese J, Shamu CE and Guy RK, Reporting data from high throughput screening of small molecule libraries, Nature Chemical Biology, 2007, 3(8): 438-441. doi.org/10.1038/nchembio0807-438.
# Potency is read from the fitted curve at half-maximal effect.
Compound,Potency,"activity change, negative = inhibition"
Cc1cc(F)ccc1NC(=O)CCC1CCCN(C(=O)c2ccc(Cl)s2)C1 (centres undefined),inactive,–
COc1cccc(-c2cc(C(=O)N3CCN(c4ncccn4)CC3)c3cnn(C)c3n2)c1,inactive,–
CC1CCC2(C)C(CC(O)C(O)C23CO3)C1(C)CCC1=CC(O)OC1=O (centres undefined),inactive,–
O=C(Cn1ccn2nc3c(c2c1=O)CCCCC3)NCc1ccccc1Cl,inactive,–
CCOc1ccc(CCNC(=O)c2c(C)oc3ncn(C)c(=O)c23)cc1,inactive,–
COc1ccccc1OCCCn1c(-c2ccc(Cl)cc2)nc2ccccc2c1=O,inactive,–
N#Cc1ccc(-c2ccc(NC(=O)c3cccs3)cn2)cc1,inactive,–
COc1ccc(CCNS(=O)(=O)c2cc(-c3cc(C)no3)ccc2C)cc1OC,inactive,–
CC(C)Nc1ncc(C(=O)NC2CCCN(CCc3ccccc3)C2)cn1 (centres undefined),inactive,–
C=CC(=O)c1ccc2ccccc2c1,9.88 µM (active),–
Cc1ccc(CN(C(=O)c2ccccc2[N+](=O)[O-])c2ccccn2)cc1,inactive,–
COc1cccc(CNc2ccc(S(=O)(=O)Nc3cc(C)on3)cc2)c1O,inactive,–
Cc1nn(Cc2ccccc2)c(C)c1[C@@H]1C=C[C@@H](NC(=O)NC(C)C)C1,14.1 µM (active),–
CN1CCN(C(=O)c2ccc(-c3cnc4c(O)ccc(C(=O)O)c4c3)cc2)CC1,inactive,–
Cc1noc(C)c1S(=O)(=O)N1CC(C(=O)NC2CCCCC2)C2(CCOCC2)C1 (centres undefined),inactive,–
O=C(Nc1ccc2ncnc(N3CCCCC3)c2c1)C1CCCCC1,inactive,–
CN(C(=O)c1ccc2c(c1)N(Cc1cccc(Cl)c1)C(=O)c1ccccc1S2=O)C1CCCCC1 (centres undefined),inactive,–
COc1ccc(C2=Nn3c(nnc3-c3ccccc3O)SC2)cc1,inactive,–
CC(C)NC(=O)NCC1Cn2cccc2C(=O)N1Cc1ccccc1 (centres undefined),inactive,–
O=C(CCc1cn(Cc2ccc(F)cc2)c2ccccc12)NC1CCCCC1,inactive,–
Cc1c(Cl)cccc1NC(=O)N1CCN(C(=O)c2nsc3ccccc23)CC1,inactive,–
CCC(CC)c1nn2cc(-c3ccccc3)nc2s1,inactive,–
CCC(CC)[C@H](NC(C)=O)[C@@H]1[C@H](O)[C@@H](C(=O)O)C[C@H]1N=C(N)N,–,-4.24% [at 0.199 µM]

Compound,Potency,"activity change, negative = inhibition"
CCOc1ccc(NC(=O)c2c(NC(=O)Cc3ccccc3)sc3c2CCC(C)C3)cc1 (centres undefined),3.38 µM (active),–
COc1ccccc1N1CCN(c2ccc(=O)n(CC(=O)NCc3ccc(OC(C)C)cc3)n2)CC1,inactive,–
Cc1cnc(C2CCC2)n1C1CCN(C(=O)CCC2CCCC2)CC1,inactive,–
Cc1ccc(C2CCN(C(=O)c3cnn(-c4ccccc4Cl)c3C3CCN(C(=O)OC(C)(C)C)CC3)C2)cc1 (centres undefined),inactive,–
COc1ncccc1-c1cc(-c2cn[nH]c2)c2cncn2c1,inactive,–
CCOc1ccc(CCNC(=O)C2=C(C)C(=O)OC23CCC(C)CC3)cc1OCC (centres undefined),inactive,–
Cc1ccc(N2CCN(C(=O)CCc3c(C)nc4c(c3C)c(=O)n(C)c(=O)n4C)CC2)c(C)c1,inactive,–
CCc1ccc(NC(=O)C(=O)NNC(=O)Cc2ccc(Cl)c(Cl)c2)cc1,inactive,–
CCc1noc(-c2cn(C3CCN(C(=O)C4(c5ccccc5)CC4)C3)nn2)n1 (centres undefined),inactive,–
CCOc1ccc(N(Cc2ccccc2)C(=O)c2nc(S(C)(=O)=O)ncc2Cl)cc1,5.01 µM (active),–
COc1cccc(-c2nc(S(=O)(=O)c3ccc(C)cc3)c(NCc3ccccc3)o2)c1,inactive,–
O=C(CSc1oc(-c2ccc(F)cc2)nc1S(=O)(=O)c1ccc(Br)cc1)NC1CCCCC1,inactive,–
Cc1ccccc1[C@@H](C(=O)NC1CCCCC1)N(C(=O)Cn1ccnc1C)c1cccc(F)c1,inactive,–
O=C(C1CCCC1)N1CC2(CCCN(Cc3ccccn3)C2)Cc2ccccc21 (centres undefined),inactive,–
COc1cccc(-c2cn3c(n2)N(C(=O)c2cnccn2)CCC3)c1,inactive,–
COc1cc(OC)c(NC(=O)c2ccc(Cc3cc4c(cc3C)C(C)(C)CCC4(C)C)o2)c(OC)c1,11.1 µM (active),–
CCOc1ccc(N(Cc2ccccc2)C(=O)c2nc(SCC)ncc2Cl)cc1,inactive,–
COc1cc(C(CC(=O)NCCC(C)C)N2Cc3ccccc3C2=O)cc(OC)c1OC (centres undefined),inactive,–
C/C(=C\CC[C@@H](C)[C@H]1CC(O)[C@@]2(C)C3CC[C@H]4C(C)(C)[C@@H](OC5OCC(O)C(O)C5OC5OC(CO)C(O)C(O)C5O)CC[C@@]45C[C@@]35CC(O)[C@]12C)C(=O)O (some centres undefined),inactive,–
CCCCNc1nc(C)nc2c1nc(-c1ccccc1)n2CCCCN(CC)CC,inactive,–
O=S(=O)(c1ccc2c(c1)OCCCO2)N1CCN(S(=O)(=O)c2c(F)cccc2F)CC1,inactive,–
COc1ccc(C2CC(=O)N(Cc3ccccc3C)c3c2c(C)nn3-c2nc(C)cc(C)n2)c(OC)c1 (centres undefined),inactive,–
COc1ccc(CCNC(=O)C(=O)NCC(c2ccco2)S(=O)(=O)c2cccs2)cc1OC (centres undefined),inactive,–

Compound,Potency,"activity change, negative = inhibition"
COCC(=O)N(C[C@H]1O[C@@H](CC(=O)NC2CC2)[C@H](O)[C@@H]1O)C[C@H]1O[C@@H](CC(=O)NC2CC2)[C@H](O)[C@@H]1O,inactive,–
CN1CCCN(C(=O)CN2CC3CC(C2)[C@H]2CCCC(=O)N2C3)CC1 (some centres undefined),inactive,–
O=C1C(F)N([S+](=O)([O-])c2ccc3c(c2)OCCO3)CCN1[S+](=O)([O-])c1c(F)cccc1F (centres undefined),inactive,–
Cc1ccc(C(=O)NC2CCN(C#N)CC2)cc1,inactive,–
Cc1ccc(-c2ccccc2CN2CCN([S+](=O)([O-])c3cccc(C(F)(F)F)c3)CC2)cc1Cl,inactive,–
Cc1cc(C)cc(NC(=O)CSc2nc(=O)n(CCN3CCOCC3)c3c2CCC3)c1,inactive,–
CC(C)NC(=O)c1nn(-c2ccccc2F)nc1CO,inactive,–
Cc1ccc(NC(=O)CCCn2c(=O)c3cccn3c3ccccc32)cc1Cl,inactive,–
COc1ccc(C2=Nn3c(nnc3-c3ccccc3OC)SC2)cc1OC1CCCC1,inactive,–
CNC(=O)[C@@H](Cc1ccccc1)N1CCC[C@H]1C(=O)NCC1CC1,inactive,–
Cc1nc(C(=O)N2CCn3nc(Cc4ccccc4)cc3C2)cs1,inactive,–
Cc1cc(C)nc(NS(=O)(=O)c2ccc(NC(=O)c3cc(=O)c4ccc(C)c(C)c4o3)cc2)n1,inactive,–
O=C(CN1CCOC1=O)N1CCn2nc(C(O)Cc3ccccc3)cc2C1 (centres undefined),inactive,–
Cc1cc(C(=O)Nc2cccc(C(F)(F)F)c2)c2c(C)nn(-c3cccc(F)c3)c2n1,inactive,–
CC(C)(C)c1cc(C(=O)O)c(NC(=O)Nc2ccc3[nH]ncc3c2)s1,inactive,–
FC(F)(F)c1cc(Nc2nc3ccccc3c3nncn23)ccc1Cl,inactive,–
O=C(Nc1ccccc1-c1cn2c(CN3CCNCC3)csc2n1)c1ccc2ccccc2n1,inactive,–
C=CC1C(OC2OC(CO)C(O)C(O)C2O)OC=C(C(=O)OC)C1CC1CC(=O)CC(CCc2ccc(O)cc2)O1 (centres undefined),inactive,–
CCOc1ccc(CCNC(=O)c2cc3ccccc3n2Cc2cccc(C)c2)cc1OCC,inactive,–
COC(=O)c1ccccc1NC(=O)c1ccc(COc2ccccc2Cl)o1,inactive,–
C[C@@H]1O[C@@H](O[C@@H]2[C@@H](O)[C@H](O[C@@H]3[C@@H](O)[C@@H](O)[C@H](O[C@H]4[C@H](OC(=O)[C@]56CCC(C)(C)C[C@H]5C5=CCC7[C@@]8(C)C[C@H](O)[C@H](O[C@@H]9O[C@@H](C)[C@H](O)[C@@H](O)[C@H]9O)[C@@](C)(CO)C8CC[C@@]7(C)[C@]5(C)C[C@H]6O)O[C@H](C)[C@H](O)[C@@H]4O)O[C@H]3C)OC[C@H]2O)[C@H](O)[C@H](O)[C@H]1O (some centres undefined),–,10.2% [at 5.1 µM]
O=C(CSc1nccn1Cc1ccc(Cl)cc1)NCc1ccccc1,inactive,–
COc1ccccc1CC(=O)N1CCc2c(nc3cc(-c4ccccc4Cl)[nH]n3c2=O)C1,inactive,–

Compound,Potency,"activity change, negative = inhibition"
Fc1ccc(CSc2nc(NCc3ccccc3)c3ccccc3n2)cc1,inactive,–
O=C(Nc1nc(-c2ccccc2)cs1)c1ccncc1NS(=O)(=O)c1ccc(Cl)cc1,inactive,–
O=C(O)c1ccc(CSc2nc3cccnc3n2Cc2cccc(F)c2)cc1,inactive,–
CCN(CC)c1cc(CCC(=O)NCc2cc(F)ccc2F)ccn1,inactive,–
CN[C@H]1CN(c2ccc3c(=O)c(C(=O)O)cn(-c4nccs4)c3n2)C[C@@H]1OC,–,-5.01% [at 5.1 µM]
COc1ccc(/C=C2/C(=O)Nc3ccccc32)cc1O,inactive,–
Cc1cnn(CCC(=O)N2CCC3(CCNCC3)CC2)c1,inactive,–
O=C(Nc1cc(-c2ccccc2)nn1-c1ccccc1F)c1ccc([N+](=O)[O-])cc1,inactive,–
CN(C)c1cccc(-c2cnc(Nc3cnccn3)c3c2CCO3)c1,inactive,–
Cc1c(P(=S)(c2ccccc2)c2ccccc2)[n+]2ccccc2n1CCCCc1ccccc1,inactive,–
CCOc1ccc(N(CC)C(=O)C2CCN(S(=O)(=O)c3cccc4nonc34)CC2)cc1,inactive,–
CC1=C[C@@H](CNC2CCOCC2)[C@H](C(C)C)C[C@H]1Cc1nc2ccc(F)cc2[nH]1,inactive,–
CC1=C(C(=O)N2CCN(c3cccc(C(F)(F)F)c3)CC2)C2(CCCCC2)OC1=O,inactive,–
COc1ccc(OC)c(NC(=O)C2CCCN(S(=O)(=O)c3ccc4c(c3)CCCC(=O)N4)C2)c1 (centres undefined),inactive,–
Cc1ccc(NC(=O)CSc2nc3c(c(=O)[nH]2)CN(Cc2ccc4c(c2)OCO4)CC3)cc1C,inactive,–
COc1ccc(NC(=O)Cn2c(=O)n(CCC(C)C)c(=O)c3cccnc32)cc1Cl,inactive,–
Cc1nc(C)c(-c2ccc3ncnc(NCc4ncc[nH]4)c3c2)s1,inactive,–
Cc1cnc(C(=O)N[C@H]2CCCCC/C=C\[C@@H]3C[C@@]3(C(=O)NS(=O)(=O)C3CC3)NC(=O)[C@@H]3C[C@@H](Oc4nc5ccccc5c5ccccc45)CN3C2=O)cn1,inactive,–
COC(=O)CC[C@@H](C)C1CCC2C3CCC4C[C@H](OC(C)=O)CCC4(C)C3C[C@H](O)C21C (some centres undefined),inactive,–
NC(=O)c1noc([C@H](CCCC2CCCCC2)CC(=O)NO)n1,inactive,–
